Screening data: PubChem, several laboratories
V-ATPase pHluor – yeast V-ATPase proton transport regulation by pHLuorin; response, % at 10 µM; hit rate 0.37% among 350,000; S. cerevisiae, pHLuorin cytosolic pH fluorescence; in the data active = response mostly above about 7.3%, no sharp cut-off; inactive = mostly below about 5.4%; also: actives read high
Rce1 inh – blocks yeast Ras-converting enzyme | Q03530 | yeast membranes, quenched prenylated peptide cleavage fluorescence | calls only | hit rate 0.27% among 290,000;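 active = fall in fluorescence gain of 50% or more versus controls, with final raw signal at or below 3038400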;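 also: plate controls were neutral control wells for no effect and wells lacking membranes for full effect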
NPR1 activator – GC-A (human) enzyme activation; P16066; HEK293 GC-A cells, cGMP TR-FRET, EC30 ANP; 0% at EC30 ANP, 100% saturating ANP; activation, % at 10 µM; hit rate 0.14% among 370,000; in the data active = activation above about 40%
Target sequence (P16066 whole entry, looked up): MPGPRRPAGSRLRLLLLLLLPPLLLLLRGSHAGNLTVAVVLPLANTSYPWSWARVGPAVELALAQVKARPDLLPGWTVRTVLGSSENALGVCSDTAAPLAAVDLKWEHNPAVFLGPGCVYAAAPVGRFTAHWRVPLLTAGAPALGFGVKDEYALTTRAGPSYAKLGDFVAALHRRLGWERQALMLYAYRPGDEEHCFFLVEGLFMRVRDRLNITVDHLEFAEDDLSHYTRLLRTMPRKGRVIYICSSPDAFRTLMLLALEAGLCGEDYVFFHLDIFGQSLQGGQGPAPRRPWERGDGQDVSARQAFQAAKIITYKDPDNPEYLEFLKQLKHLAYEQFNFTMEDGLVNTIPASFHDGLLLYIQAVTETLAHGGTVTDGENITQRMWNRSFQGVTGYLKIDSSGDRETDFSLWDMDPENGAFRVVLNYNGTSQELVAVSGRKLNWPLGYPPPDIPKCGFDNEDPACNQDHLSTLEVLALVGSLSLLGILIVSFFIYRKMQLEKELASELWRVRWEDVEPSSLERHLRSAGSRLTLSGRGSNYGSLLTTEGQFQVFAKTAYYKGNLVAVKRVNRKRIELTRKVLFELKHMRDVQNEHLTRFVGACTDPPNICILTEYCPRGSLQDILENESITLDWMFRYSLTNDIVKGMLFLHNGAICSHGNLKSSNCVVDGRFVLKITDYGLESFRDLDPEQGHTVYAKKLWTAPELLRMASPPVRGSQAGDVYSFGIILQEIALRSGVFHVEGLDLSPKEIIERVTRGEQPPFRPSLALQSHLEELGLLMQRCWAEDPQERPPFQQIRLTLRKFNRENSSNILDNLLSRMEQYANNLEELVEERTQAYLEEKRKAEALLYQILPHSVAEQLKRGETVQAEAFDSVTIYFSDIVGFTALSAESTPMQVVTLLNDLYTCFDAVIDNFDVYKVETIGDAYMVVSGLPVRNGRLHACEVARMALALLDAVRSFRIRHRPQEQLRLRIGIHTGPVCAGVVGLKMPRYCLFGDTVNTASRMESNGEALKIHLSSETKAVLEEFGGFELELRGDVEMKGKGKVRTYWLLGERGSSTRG
Efflux pump inh – inhibitors of Candida antifungal efflux pumps expressed in yeast | inhibition, % at 10 µM | hit rate 0.44% among 330,000 | S. cerevisiae Candida pump triplex, Nile Red efflux;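 active = plate passing quality check with inhibition over a set limit, or well fluorescence over plate mean plus 4 SD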;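 also: Nile Red retained in pooled yeast measured as flow cytometry median fluorescence; 0% = buffer negative control and 100% = Enniatin B positive control; higher means more Nile Red kept so more efflux inhibition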
NSD2 HMT inh – NSD2 (human) methyltransferase inhibition. O96028. NSD2 peptide methylation, AlphaScreen, 120 min. inhibition, % at 12.5 µM. hit rate 0.54% among 310,000. AID 743445; in the data active = inhibition above about 50%
GC-B act – GC-B (human) receptor activation | P20594 | HEK293-GC-B cells, CNP EC30, cGMP TR-FRET; 0% at EC30 CNP, 100% saturating CNP | activation, % at 10 µM | hit rate 0.11% among 370,000 | AID 1920062;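 active = activation at 10 µM reaching about 35% in either raw or pattern-adjusted values, limit read from the data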
VATPase regulator – yeast V-ATPase proton transport regulation; shares compounds with V-ATPase pHluor; S. cerevisiae pHLuorin cytosolic pH; response, % at 10 µM; hit rate 2% among 980; AID 602197; in the data active = response above about 24%;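 also: plate controls were vehicle wells for no effect and positive control wells for full effect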
An asterisk follows results filed as active; i = inactive; . = no result shown; ! = a repeat was not active. An excerpt weighted towards active compounds, which were near 1.6% of everything screened.

SMILES | V-ATPase pHluor | Rce1 inh | NPR1 activator | Efflux pump inh | NSD2 HMT inh | GC-B act | VATPase regulator
Cc1n[nH]c(=S)n1-c1ccc(Cl)cc1 | -1.8 | i | 2.1 | 0.0 | -0.5 | -1.5 | -2.2
Nc1[nH]nc2nc3ccccc3cc12 | 5.8 | i | -7.9 | 0.1 | 1.5 | -9.4 | .
C=C1C(=O)O[C@@]23[C@H]1CC[C@@H](C)[C@@H]2CC[C@@]1(C)O[C@@H]31 | 23.1* | . | . | -0.4 | . | . | 0.1
COC(=O)Cc1c(C)c2ccc(OCc3nn[nH]n3)cc2oc1=O | -3.9 | i | 0.7 | -0.1 | 0.8 | 4.5 | .
COc1ccc(CN(CCN2CCOCC2)C(=O)c2cc(F)ccc2F)cc1OC | . | . | 0.8 | . | -4.0 | -4.3 | .
COc1cccc(OC[C@@H](O)CN2CCC(C(O)(c3ccccc3)c3ccccc3)CC2)c1 | . | . | -15.1 | . | . | -12.0 | .
O=c1c2ccccc2sc2ccc(C#CC3(O)CCCCC3)cc12 | 0.6 | i | -3.0 | 0.3 | . | -6.0 | .
COC(=O)c1ccc(C2NC(=S)N(c3ccccc3)C(C)=C2C(=O)Nc2ccccc2OC)cc1 (stereo not given) | 11.0* | i | 1.6 | -0.1 | -2.4 | 5.5 | 3.6
CCN(CC)CCNc1cc(C)c(C#N)c2nc3ccccc3n12 | 1.1 | i | 1.8 | 0.2 | 14.6 | -4.0 | .
CCOC(=O)c1ccc(NC(=O)C(=O)NCc2ccncc2)cc1 | 11.0* | i | . | -0.1 | -0.8 | . | 1.3
CCCN(CCC)CC(O)COc1ccc2c(c1)OCO2 (stereo not given) | 8.9* | i | 1.6 | -0.1 | 29.2 | 0.5 | -4.2
COc1ccccc1CNC(=O)CCS(=O)(=O)c1ccc2c(c1)CCCN2C(C)=O | -3.7 | i | 0.7 | 0.0 | . | 1.4 | .
Cc1nnc(SCc2nc3ccccc3s2)n1-c1ccccc1 | 8.3* | i | -2.4 | 0.1 | 0.9 | 2.8 | 1.9
Cc1ccc2nc(C(Cl)(Cl)Cl)nc(N/N=C/c3ccc([N+](=O)[O-])cc3)c2c1 | 2.3 | . | -5.8 | . | -0.5 | -3.1 | .
CCc1nn(C(C)C(=O)N(C)Cc2ccccc2)c(=O)c2cc3occc3n12 (stereo not given) | 12.3* | i | -1.9 | -0.1 | 2.4 | -2.5 | -1.1
O=C(OC12CCCN(C1)/C(=C/c1ccncc1)C2)c1ccco1 (stereo not given) | . | . | -4.7 | . | . | -7.2 | .
CCCCC(=O)NC(c1ccco1)c1cc(Cl)c2cccnc2c1O (stereo not given) | 1.7 | i | -6.4 | 0.1 | -1.3 | 3.5 | .
O=C(CN1C(=O)CCC1=O)Nc1nc(-c2cccs2)cs1 | -5.7 | i | 10.2 | 0.0 | -6.7 | 3.4 | .
COc1ccccc1-c1cc(C(=O)NCCc2ccccc2)no1 | 12.9* | i | 3.1 | -0.1 | -3.4 | -7.3 | -0.4
CN1CCN(C(=S)NC(=O)c2ccco2)CC1 | 11.1* | i | 0.2 | 0.2 | -0.2 | -3.6 | 0.4
Cc1cc(=O)oc2cc(NC(=O)c3c(Cl)cnn3C)ccc12 | 9.2* | i | -6.2 | 0.1 | -2.7 | -3.3 | 0.9
CCCCN(C)C(=O)c1ccc2c(c1)NC(=O)C(C)(C)O2 | . | . | 4.1 | . | -1.7 | -4.8 | .
CC1(C)CC(=O)N(CC(=O)N2CCN(Cc3ccccc3)CC2)c2ccccc2S1(=O)=O | . | . | 0.0 | . | -4.0 | 11.2 | .
COc1ccc(OC)c(S(=O)(=O)Nc2c(NC3CCCCC3)c3ccccc3oc2=O)c1 | 9.2* | i | . | -0.2 | -0.6 | . | -3.8
Cc1ccc(S(=O)(=O)Cn2nnnc2C(CC(C)C)N2CCN(C)CC2)cc1 (stereo not given) | -2.3 | i | -2.4 | -0.1 | 4.9 | -2.5 | .
SMILES | V-ATPase pHluor | Rce1 inh | NPR1 activator | Efflux pump inh | NSD2 HMT inh | GC-B act | VATPase regulator
O=[N+]([O-])c1ccc(OCCCN2CCC(C(O)(c3ccccc3)c3ccccc3)CC2)c(Cl)c1 | . | . | -16.6 | . | . | -5.8 | .
NC(=S)Nc1nccc(-c2cccs2)n1 | 6.7 | i | 6.4 | -0.1 | -0.7 | -2.3 | .
Cc1nc(C)c(-c2ccc(SCc3ccccc3C)nn2)s1 | 10.3* | i | 3.7 | 0.0 | -2.1 | -1.7 | 2.0
COc1ccc(OC)c(CNC(=O)C2CCN(S(C)(=O)=O)CC2)c1 | 10.6* | i | 2.2 | 0.1 | -2.1 | -0.2 | -1.2
O=C(Nc1nnc(-c2cccnc2)s1)c1cnc2ccccc2c1 | . | . | -1.4 | . | -0.8 | -5.4 | .
Cc1ccc(-c2nc3ccccn3c2Nc2ccccc2)o1 | 2.3 | i | -17.1 | -0.1 | 1.2 | 11.6 | .
CCCCn1c(-c2ccco2)n[nH]c1=S | -1.4 | i | -0.9 | 0.1 | 3.5 | 0.2 | .
c1ccc(CCNC2=NCCS2)cc1 | -4.2 | i | 0.0 | -0.1 | -3.8 | 0.3 | .
CCSc1nc(N2CCCCC2)c2c(c1C#N)CCCC2 | -2.6 | i | -41.3 | -0.1 | -4.5 | -0.1 | .
Cc1ccc(/C=C2\S/C(=N/S(=O)(=O)c3cccs3)NC2=O)cc1 | 21.5* | i | -0.6 | -0.1 | 18.3 | -3.8 | 0.6
O=C1NCCN/C1=C\C(=O)c1ccc(F)cc1 | -2.0 | i | 17.5 | 0.2 | 0.3 | -1.1 | 2.8
COc1ccc(-c2csc3ncnc(N4CCN(S(=O)(=O)c5cccc(Br)c5)CC4)c23)cc1 | -0.2 | i | -4.6 | 0.1 | 1.3 | -6.3 | .
CN(CC(=O)Nc1ccc(F)cc1[N+](=O)[O-])Cc1ccccc1 | 7.9* | i | 1.9 | 0.1 | 11.2 | 0.7 | -0.4
COC(=O)C1=NNC(C(=O)OC)C1c1ccccc1 (stereo not given) | 16.9* | . | -1.4 | . | -0.2 | 1.2 | -0.7
Cc1ccc(C2=N/C(=C\c3c(C)nn(-c4ccccc4)c3N3CCCC3)C(=O)O2)cc1 | 70.5* | i | -7.0 | 0.5 | -0.3 | 2.8 | -5.9
CCCCCC(=O)N1C[C@H](n2cc(-c3ccc(F)cc3)nn2)[C@@H](O)C[C@@H]1c1ccc(C)cc1 | 6.8* | . | -1.7 | . | . | 1.5 | -0.9
COC(=O)[C@]12C[C@H](CC(=O)N3CCOCC3)C(=O)N(Cc3cccc4ccccc34)C1=C[C@H](C(C)C)O[C@@H]2C1CC1 | . | . | -31.4 | . | . | -18.1 | .
CCOC(=O)C1=C(C)NC(SCC(=O)OC)=C(C#N)C1c1ccc(C(=O)OC)cc1 (stereo not given) | 9.9*! | i | -3.1 | 1.4 | -3.4 | -9.0 | -0.9
O=C(Nc1ccc(F)c(F)c1)C1CCN(S(=O)(=O)c2cccs2)CC1 | 8.3* | . | -3.6 | -0.2 | -2.2 | 2.1 | -4.9
CCN(CC)c1ccc(C2C(C(=O)Nc3ccccn3)=C(C)NC3=C2C(=O)CC(C)(C)C3)cc1 (stereo not given) | 16.6* | i | 1.3 | 0.2 | 11.5 | -2.0 | -0.6
O=C(OCCCCSc1nnc(-c2cccc3ccccc23)o1)c1ccc(F)cc1 | . | . | -3.0 | . | -2.4 | -6.0 | .
COc1ccc(CNC(=O)COC(=O)CCOc2ccccc2)cc1 | 0.6 | i | 0.5 | 0.1 | -1.2 | 3.2 | .
COC(=O)C1=C(C(=O)OC)[C@@]2([C@@H](Cc3ccc(C)cc3)Nc3ccccc3)C=C[C@@H]1O2 | . | . | -29.9 | . | -0.9 | -30.0 | .
